PDI turbidity = PDI (human) enzyme inhibition | P07237 | PDI insulin aggregation turbidity, A650, 90 min | inhibition, % at 10 µM | 350,000 compounds, 0.052% hits | AID 588391;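 active means mean inhibition across replicates of 30% or more, whatever share of single replicates reach that level; inconclusive means mean inhibition below 30% while every single replicate reaches 30%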
DENV2 CPE rescue = inhibitors of DENV2 cytopathic effect; DENV2-infected cells, cytopathic effect rescue, plate reader; CPE inhibition, % at 9.99 µM; 350,000 compounds, 1.7% hits; AID 651640; in the data active means CPE inhibition above about 20%, passing the limit was not always enough; inconclusive means no clear call, values can overlap the other calls; tested in BHK-21 cells
MLL AF4-AF9 inh = MLL-AF4/AF9 protein interaction inhibition | P42568 | AlphaScreen, biotin-AF4 peptide binding to FLAG-AF9 | inhibition, % at 10 µM | 350,000 compounds, 0.47% hits | AID 651704;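 active means every replicate reaching a set inhibition limit, whatever the replicate mean, cut at about 25% in these data; inconclusive means mean inhibition reaches that limit but some replicates miss it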
Target sequence (P42568 whole entry, looked up): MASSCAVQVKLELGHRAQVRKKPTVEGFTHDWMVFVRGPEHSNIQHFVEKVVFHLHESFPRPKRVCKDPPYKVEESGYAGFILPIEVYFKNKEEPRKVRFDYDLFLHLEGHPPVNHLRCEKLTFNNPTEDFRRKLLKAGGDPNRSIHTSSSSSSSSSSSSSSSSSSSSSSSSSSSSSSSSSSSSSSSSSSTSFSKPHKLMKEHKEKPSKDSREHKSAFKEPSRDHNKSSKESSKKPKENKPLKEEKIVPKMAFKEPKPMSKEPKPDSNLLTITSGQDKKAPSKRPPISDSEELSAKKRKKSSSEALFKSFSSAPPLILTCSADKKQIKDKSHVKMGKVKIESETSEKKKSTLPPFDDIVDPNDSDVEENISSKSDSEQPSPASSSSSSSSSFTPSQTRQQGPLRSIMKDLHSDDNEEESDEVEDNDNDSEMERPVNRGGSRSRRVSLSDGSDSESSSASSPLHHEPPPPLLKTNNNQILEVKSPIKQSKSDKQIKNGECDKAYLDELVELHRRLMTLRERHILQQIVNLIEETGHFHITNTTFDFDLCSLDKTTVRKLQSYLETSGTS
ERp5 block = blocks human ERp5 reductase activity on insulin; Q15084; ERp5 insulin aggregation, absorbance 650 nm, 90 min; inhibition, % at 9.99 µM; 350,000 compounds, 0.05% hits; AID 651711;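 active means mean replicate inhibition above about 25%, with every replicate also reaching it, limit read from the data, passing the limit was not always enough; inconclusive means only one of those two criteria met; inactive means neither criterion met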
ERAP1 HTS inh = ERAP1 (human) enzyme inhibition. Q9NZ08. recombinant ERAP1, Leu-AMC fluorescence, 60 min. inhibition, % at 10.7 µM. 340,000 compounds, 0.15% hits. AID 652197;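 active means mean replicate inhibition of at least 30%, or all replicates individually reaching that 30% level; inactive means mean below 30% and not every replicate reaching it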
Numbers stand for hits; i = inactive; ? = inconclusive; nt = no result shown; ! = not confirmed by another sample. Compounds with a hit are over-represented: about 1.8% of the library has one in this group of screens.

SMILES	PDI turbidity	DENV2 CPE rescue	MLL AF4-AF9 inh	ERp5 block	ERAP1 HTS inh
COc1cccc(C(O)c2nc(/C=C/c3ccccc3)cs2)c1 (stereo unspecified)	i	i	i	i	i
O=C(c1cccnc1)N1CC2(C1)[C@@H](c1ccccc1)[C@@H](CO)N2C(=O)c1cccnc1	nt	i	i	i	i
Cc1ccc(S(=O)(=O)Nc2ccc3c(c2)C(=O)N([C@H](C)CO)C[C@@H](C)[C@@H](CN(C)Cc2ccc(C(F)(F)F)cc2)OCCCC[C@H](C)O3)cc1	nt	i	i	i	i
O=C(c1ccccc1F)N1CCC2CC1c1cc(N3CCCCC3)ccc12 (stereo unspecified)	i	42	i	i	i
COc1ccc(NC(=O)N(C)C[C@H]2Oc3ccc(NS(=O)(=O)c4cn(C)cn4)cc3CC(=O)N([C@@H](C)CO)C[C@H]2C)cc1	nt	?	i	i	i
C[C@H](O)C#Cc1ccc([C@H]2[C@@H](CO)N3CCCCN(C(=O)c4ccncc4)C[C@@H]23)cc1	nt	i	i	i	i
COc1ccc(-c2ccc3c(c2)[C@@H]2C[C@H](N(C)C(=O)C(C)(C)C)[C@H]([C@H](C)O)C(=O)N2CC3)cc1	i	129	i	i	i
C[C@H](CO)N1C[C@H](C)[C@H](CN(C)C(=O)c2ccccc2F)Oc2ncc(C#C[C@@H](C)O)cc2C1=O	nt	i	i	i	i
O=C(N[C@H]1CC[C@@H](CCNC(=O)C2CCCC2)O[C@H]1CO)c1ccccn1	nt	44	i	i	i
COCC(=O)N1CCCCN2[C@H](C1)[C@@H](c1ccc(C#Cc3cccnc3)cc1)[C@@H]2CO	nt	23	i	i	i
CCC(C)N(C(=O)Cn1c(Cl)nc2c1c(=O)n(C)c(=O)n2C)C1CCS(=O)(=O)C1 (stereo unspecified)	i	i	i	i	i
C[C@@H]1CN([C@@H](C)CO)C(=O)Cc2cc(NC(=O)C3CC3)ccc2O[C@H]1CN(C)Cc1ccncc1	nt	i	i	i	i
O=S(=O)(Nc1cccc(-c2cn3c(n2)SCC3)c1)c1ccccc1	i	i	i	i	46
C[C@H]1CN([C@@H](C)CO)C(=O)c2cc(NC(=O)NC3CCCCC3)ccc2O[C@@H]1CN(C)Cc1ccccc1	nt	i	i	i	i
CCOC(=O)N1CCC(NS(=O)(=O)c2ccc(C#N)cc2)CC1	i	47	i	i	nt
CCS(=O)(=O)N[C@H]1C=C[C@H](CC(=O)NCc2ccc(F)cc2)O[C@H]1CO	nt	i	i	i	i
Cc1ccc(OCCCCNC(C)c2ccccc2)c(C)c1 (stereo unspecified)	i	28.6	i	i	i
COc1ccc(/C=N/NC(=O)c2nc(-c3ccccc3)n(-c3ccccc3)n2)cc1OC	i	38	i	i	i
CN(C)C(=O)C[C@H]1CC[C@@H]2[C@H](COC[C@@H](O)CN2C(=O)c2ccncc2)O1	nt	i	i	i	i
C[C@H](CO)N1C[C@H](C)[C@H](CN(C)Cc2ccc(C(=O)Nc3ccccc3N)cc2)Oc2ccc(NS(=O)(=O)c3cccs3)cc2CC1=O	nt	i	i	i	i
C[C@@H]1CN([C@H](C)CO)C(=O)c2cc(C#Cc3ccc(F)cc3)cnc2O[C@@H]1CN(C)C(=O)c1ccccc1F	nt	45	i	i	i
O=C(COC(=O)C1CCN(c2ccc(C(F)(F)F)cn2)CC1)c1ccccc1	i	i	i	i	i
CC(C)(C)NC(=O)C(C1CC1)n1c(-c2ccccc2)nc2ccccc21 (stereo unspecified)	nt	i	nt	i	i
COc1ccc(NC(=O)c2ccccc2)c([N+](=O)[O-])c1	i	i	i	i	i
Nc1c(N(Cc2ccco2)C(=O)c2ccc(Cl)cc2)c(=O)[nH]c(=O)n1Cc1ccccc1	i	i	i	i	i
C[N+]1(CC(O)c2ccccc2)CCCCCC1 (stereo unspecified)	i	i	i	i	43
CCC(=O)N1CCN(c2ccc(NC(=O)COc3cccc(C)c3C)cc2)CC1	i	i	i	i	i
O=C(C[C@H]1CC[C@@H]2NC[C@@H](O)COC[C@H]2O1)Nc1nccs1	nt	i	i	i	i
O=C(CN1C(=O)NC2(CCCC2)C1=O)Oc1ccc2ccc(=O)oc2c1	i	i	i	i	57
O=C(c1cccnc1)N1C[C@@H]2[C@H](c3ccccc31)[C@@H](CO)N2C(=O)Nc1ccccc1	nt	i	i	i	i
